Source: PubChem BioAssay AID1159580 (chemical genetic matrix, 2015)
Screen size: about 5,500 compounds; about 2,000 (36%) were called active. Another 18% or so got no clear call; they are omitted. The list shows a part of the results. Values without a mark were called inactive. No stated cut-off is given here; in the data, active means normalized growth mostly below about 0.91 (no sharp cut-off); inconclusive means no clear call, values can overlap the other calls; inactive means mostly above about 0.92.

Experiment: chemical genetic growth profiling, strain panel (AID 1159580);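 further: tested at 20 µM; growth read once vehicle control cultures reached saturation at 30 °C; 1 = growth at the plate median or of vehicle wells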
Details: S. cerevisiae deletion strains, growth OD
[1] = locus YAL040C, strain CLN3, stronger effect = lower value
[2] = locus YCL061C, strain MRC1 (second series), stronger effect = lower value
[3] = locus YDR363W, strain ESC2, stronger effect = lower value
[4] = locus YER002W, strain NOP16, stronger effect = lower value
[5] = locus YGR078C, strain PAC10, stronger effect = lower value
[6] = locus YNL175C, strain NOP13, stronger effect = lower value
[7] = locus YNL197C, strain WHI3, stronger effect = lower value
[8] = locus YNL224C, strain SQS1, stronger effect = lower value
[9] = locus YNL322C, strain KRE1, stronger effect = lower value
[10] = locus YOR083W, strain WHI5 (second series), stronger effect = lower value

| Compound | normalized growth (locus YAL013W, strain DEP1, stronger effect = lower value) | normalized growth [1] | normalized growth [2] | normalized growth (locus YDR150W, strain NUM1, stronger effect = lower value) | normalized growth [3] | normalized growth [4] | normalized growth [5] | normalized growth (locus YJR075W, strain HOC1, stronger effect = lower value) | normalized growth [6] | normalized growth [7] | normalized growth [8] | normalized growth [9] | normalized growth [10] | normalized growth (locus YMR263W, strain SAP30, stronger effect = lower value) | normalized growth (locus YNL128W, strain TEP1, stronger effect = lower value) | normalized growth (locus YNL153C, strain GIM3, stronger effect = lower value) |
| --- | --- | --- | --- | --- | --- | --- | --- | --- | --- | --- | --- | --- | --- | --- | --- | --- |
| NC(N)=Nc1ccc2[nH]c3c(c2c1)C[C@@]1(O)[C@H]2Cc4ccc(O)c5c4[C@@]1(CCN2CC1CC1)[C@H]3O5 | 1.02 | 1.07 | 0.991 | 0.986 | 1.04 | 1.01 | 0.991 | 1.01 | 0.998 | 0.985 | 1 | 1.03 | 0.97 |  |  |  |
| Oc1ccc(C2CNCc3sccc32)cc1O (stereo unspecified) |  | 1.01 | 0.962 |  | 0.999 | 1 | 0.998 |  | 0.995 | 0.995 | 1 | 0.892 (active) | 1 | 1 | 1.01 | 0.963 |
